Screen size: about 52,000 compounds; about 4,300 (8.3%) were called active. The full list was thinned out, with actives kept by preference. Values without a mark were called inactive. Cut-off read from the data, not from the text of the source: active = survival mostly below about 52% (no sharp cut-off); inactive = mostly above about 56%.
tested on: DeltatarO mutant; test: growth inhibition of S. aureus wild type versus tarO mutant, primary screen, teichoic acid synthesis inhibitors, RN4220, OD600 (AID 463173); conditions: OD600, 18 h, active compounds read low, screened at 18.75 µg/mL (by protocol)

SMILES	survival
CCOc1ccccc1CNC(=O)c1ccc2nc(CCc3ccccc3)oc2c1	83%
COc1ccc(OCC2CNC(=O)O2)cc1 (stereo unspecified)	61%
Cc1ccc(C)c(NC(=O)CN2C(=O)CSc3nc(C)cc(C)c32)c1	103%
CCOc1ccc(NC(=O)CCC(=O)N2CCSc3ccccc32)cc1	75%
Cc1cc(C)c(NS(=O)(=O)c2ccc(-c3coc(C)n3)cc2)c(C)c1	94%
CCOC(=O)c1ccccc1NC(=O)Cn1c(=O)n(-c2ccc(CC)cc2)c(=O)c2c(C)c(C(=O)N(C)C)sc21	0% (active)
Fc1ccc(C(c2nnc(-c3ccccc3)o2)N2CCN(c3cccc(Cl)c3)CC2)cc1 (stereo unspecified)	91%
O=C(O)CCCC(=O)N1CCc2cc(S(=O)(=O)NCc3ccccc3)ccc21	111%
Cc1ccc(-c2cc(C(F)F)n3ncc(C(=O)Nc4cn(C)nc4C)c3n2)cc1	89%
COc1ccc(-c2nc3cc(C(C)C)ccc3o2)cc1NC(=O)c1ccc(C)c(Cl)c1	21% (active)
Cc1ccccc1NC(=O)CN1C(=O)CCn2nc(-c3cccn3C)cc21	83%
CCOc1ccc2nc(N3CCCC(C(=O)NCCc4ccc(Cl)cc4)C3)sc2c1 (stereo unspecified)	48% (active)
CCOC(=O)c1cc2c(=O)n3ccccc3nc2n(CC(C)C)c1=NC(=O)c1cc2ccccc2o1	59%
COc1ccc(/C=C/C(=O)Nc2ccc(C)cc2)cc1	77%
Cn1c(=O)oc2cc(S(=O)(=O)CCC(=O)NCCc3ccccc3)ccc21	96%
Cc1cccc(Cc2cnc(NC(=O)C3Cc4ccc(C)cc4C(=O)O3)s2)c1 (stereo unspecified)	85%
COc1ccc(C(=O)NCc2ccc3c(c2)CCN3C(C)=O)cc1OC	83%
CN1C(=O)Cc2cc(S(=O)(=O)NCc3ccccc3Cl)ccc21	90%
COc1ccccc1N1CCN(c2ncnc3c2cnn3-c2cccc(Cl)c2)CC1	-2% (active)
COc1ccc(S(=O)(=O)NCCc2cn3ccsc3n2)cc1OC	-1% (active)
O=C(O)C1CSC(c2cccs2)N1 (stereo unspecified)	83%
COc1ccc(NC(=O)CCNS(=O)(=O)c2cccc3nsnc23)cc1OC	65%
Cc1ccc(OCc2nc3ccccc3n2CCOc2ccc(Cl)cc2)cc1	15% (active)

SMILES	survival
COc1ccc2nc(SCC(=O)NC3CCCCC3C)c(C#N)cc2c1 (stereo unspecified)	89%
Cc1cccc(N2CCN(S(=O)(=O)c3ccc(F)c(C(=O)Nc4cccc(Cl)c4C)c3)CC2C)c1 (stereo unspecified)	85%
CCOC(=O)c1scc(-c2ccccc2)c1S(=O)(=O)Nc1cc(OC)cc(OC)c1	89%
Cc1cc(F)ccc1NC(=O)CCS(=O)(=O)c1cccc2nsnc12	59%
Cc1ccc(N2CC3=C(C2=O)C(c2ccc(Br)cc2)NC(=O)N3C)cc1 (stereo unspecified)	74%
CCOc1ccc(C(=O)NCCc2csc(-c3cccnc3)n2)cc1	81%
COc1ccccc1NC(=O)C1=C(C)Nc2ncnn2C1c1ccccn1 (stereo unspecified)	52%
CCCN(C(=O)Cc1nc(-c2ccc(OC)cc2)no1)c1ccccc1C	85%
Cc1ccccc1C(=O)Nc1ccc(OCc2cc(=O)n3ccccc3n2)cc1	54%
COc1ccc(C2CC(=O)NC(NC(=O)c3ccc(Br)cc3)=N2)c(OC)c1OC (stereo unspecified)	86%
CCc1cccc(C)c1NC(=O)Cn1ncc2c3ccccc3n(Cc3ccccc3)c2c1=O	86%
COc1ccc(C(=O)Nc2nc3c(s2)CCc2cc(OC)ccc2-3)cc1	35% (active)
CCOC(=O)c1cnc2ccc(OC)cc2c1NCCc1ccccc1	-2% (active)
COc1ccc(C)cc1NS(=O)(=O)c1ccc2oc(=O)c3ncn(C)c3c2c1	77%
CCOc1ccc(NC(=O)c2oc3ccccc3c2NC(=O)C2CCCCC2)cc1	103%
CCOC(=O)c1cc2c(=O)n3ccccc3nc2n(CC2CCCO2)c1=NC(=O)c1ccc(C)cc1 (stereo unspecified)	101%
CCc1ccc(C2C(C#N)=C(N)Oc3cc(N)ccc32)cc1 (stereo unspecified)	102%
Clc1cccc(CSc2nc(NCCc3ccccc3)c3ccccc3n2)c1	102%
O=c1c2sc3ccccc3c2n(Cc2ccc(F)cc2)c(=O)n1Cc1ccco1	79%
Cc1ccc(C2c3[nH]c4ccccc4c3CCN2C(=O)CSc2ccccc2)cc1 (stereo unspecified)	69%
CCc1ccccc1NC(=O)c1cc(S(=O)(=O)N2CCc3ccccc32)ccc1F	95%
Cc1ccccc1CS(=O)(=O)c1ncc(Cl)c(C(=O)Nc2nnc(C(C)C)s2)n1	30% (active)
N#Cc1c2c(c(-c3ccccc3)[nH]c1=S)CCCC2	91%

SMILES	survival
CC(=O)Nc1c(C)nn(-c2ccccc2)c1N1CCC(C(=O)NCc2cccc(F)c2)CC1	6% (active)
Cc1ccc(C(C)C)c(OCC(=O)Nc2cccc(NC(=O)c3ccco3)c2)c1	10% (active)
CCOc1ccc(N(CC(=O)OC)S(=O)(=O)c2ccc3c(c2)n(C)c(=O)c(=O)n3C)cc1	46% (active)
Cc1ccc(-c2nnc(NC3CCCC3)s2)cc1	76%
O=C(NCCc1ccc(Cl)cc1)c1ccc(CSCc2ccc(Cl)cc2)o1	83%
Cc1ccc(CCNC(=O)C(CC(C)C)NS(=O)(=O)c2ccc3c(c2)oc(=O)n3C)cc1 (stereo unspecified)	93%
CC(NC(=O)CN1C(=O)COc2ccc(S(=O)(=O)N3CCCCCC3)cc21)c1ccccc1 (stereo unspecified)	68%
Nc1c(C(=O)Nc2cccc(Cl)c2)sc2nc3c(cc12)CN(Cc1ccccc1)CC3	69%
CC(C)(C)OC(=O)N1CCC(c2c(C(=O)N3CCN(c4ncccn4)CC3)cnn2-c2ccc(F)cc2)CC1	17% (active)
Cc1nn(-c2cccc(Cl)c2)c2nc(-c3cccnc3)cc(C(F)(F)F)c12	45%
COCCNC(=O)CCc1c(C)n(C)c2cc(-c3cc(OC)c(OC)c(OC)c3)nn2c1=O	25% (active)
O=c1[nH]c(SCc2cccc(Cl)c2)nc2c1CCC2	85%
C#CCn1c(/C=C/c2ccc(Cl)cc2)nc2ccccc21	10% (active)
O=C(NCCc1ccccc1)c1ccc2c(c1)CCN2S(=O)(=O)c1ccc(Br)cc1	67%
Cn1cc(S(=O)(=O)N2CCCCC2)cc1C(=O)N1CCN(c2ccc(F)cc2)CC1	55%
COc1cccc(OCc2nc3ccccc3n2Cc2ccccc2C)c1	75%
CCN1c2ccccc2-n2cccc2C12CCN(C(=O)Nc1ccccc1Br)CC2	91%
COC(=O)CCN(C(=O)c1c(C)oc2ncnc(N3CCOCC3)c12)c1ccccc1	8% (active)
Cc1cccc(C)c1Nc1c(-c2ccccc2Cl)nc2cnccn12	97%
CC(=O)N1CCCC1c1nc2ccccc2n1Cc1cccc(C)c1 (stereo unspecified)	72%
O=C(CCC1N=C2c3ccccc3N=C(SCc3cccc(Cl)c3)N2C1=O)NCCc1ccccc1 (stereo unspecified)	63%
COc1ccc(NC(=O)CC2C(=O)N(c3cccc(OC)c3)C(=O)N2Cc2cccnc2)cc1 (stereo unspecified)	94%
CN(C)CCNC(=O)Cn1c(=O)c2cccn2c2ccc(F)cc21	103%

SMILES	survival
CCn1cc(C(=O)N(C)Cc2ccccc2)c(=O)c2cc(S(=O)(=O)N3CCc4ccccc4C3)ccc21	65%
O=C(Nc1sc2c(c1C(=O)NCC1CCCO1)CCC2)c1cc(=O)c2cc(Cl)ccc2o1 (stereo unspecified)	43% (active)
CC(=O)c1ccc(NC(=O)c2nc3ccccc3n(C)c2=O)cc1	80%
COCCn1c(SCC(=O)c2ccc(C)cc2)nc2cc(C(=O)NC3CCCC3)ccc2c1=O	89%
CC(C)(C)C(=O)NCCc1nc2ccccc2n1CCCCOc1ccccc1	41% (active)
COc1cccc(N2C(=O)C(CC(=O)Nc3ccc(F)cc3)N(CCC3=CCCCC3)C2=O)c1 (stereo unspecified)	53%
COc1ccc(Oc2nc3c(c(=O)n(C)c(=O)n3C)n2Cc2ccccc2Cl)cc1	54%
O=c1n(Cc2ccc(F)cc2)c2ccccc2c2nc(-c3ccccc3)nn12	86%
Cc1ccc(-c2nc3nc(C)cc(N4CCN(c5cc(Cl)ccc5C)CC4)n3n2)cc1	86%
CSc1ccc(CCNC(=O)c2c(C)oc3ncn(C)c(=O)c23)cc1	-2% (active)
CCc1ccc(Cn2c(CNS(=O)(=O)c3ccc(Cl)s3)nc3cccnc32)cc1	66%
Cc1ccc2c(c1)c(=O)c1ccccc1n2CCCC(=O)Nc1c(F)cccc1F	53%
Fc1ccc(CNc2ccc(N3CCCC3)cc2)cc1	97%
O=C1C(c2nc3ccccc3[nH]2)=C(O)c2ccccc21	74%
COc1ccc(-c2nc(CSc3nncn4c3cc3oc(C)cc34)c(C)o2)cc1	56%
Cc1ccc2c(c1)c1c3n2CCN(C(=O)Cn2c(-c4ccccc4)noc2=O)C3CCC1 (stereo unspecified)	90%
Cc1ccc(C)c(-c2ccc(=O)n(Cc3c(F)cccc3Cl)n2)c1	81%
CC1CCN(c2nc3c(S(=O)(=O)c4ccc(Cl)cc4)nnn3c3ccsc23)CC1	113%
COc1ccc(C2c3cccn3CCN2S(=O)(=O)c2ccc([N+](=O)[O-])cc2)cc1 (stereo unspecified)	69%
O=C(/C=C/c1ccccc1)Nc1ccc2c(c1)OCCO2	76%
Fc1ccc(C(NCCc2ccccc2)c2nnc(-c3ccccc3Cl)o2)cc1 (stereo unspecified)	104%
CC(C)Oc1ccc(C(=O)N(Cc2ccco2)Cc2cccs2)cc1	36% (active)
